# According to publication PMC7862700, “An all-to-all approach to the identification of sequence-specific readers for epigenetic DNA modifications on cytosine”:
# Key:
# Assay in all cases: DAPPL (digital affinity profiling via proximity ligation, sequencing); 10 mM Tris-HCl pH 7.5, 50 mM NaCl, 1 mM DTT, 4% glycerol, room temperature, 30 min; GST-TFs on glutathione beads, 16-mer random dsDNA library, 0.1% formaldehyde crosslink after washing; high values mean tight binding
# FEV = target: T1, FEV (Homo sapiens, UniProt Q99581 1-238); details: protein: recombinant; tags: N-terminal GST; dsDNA, one strand shown
# T1 sequence: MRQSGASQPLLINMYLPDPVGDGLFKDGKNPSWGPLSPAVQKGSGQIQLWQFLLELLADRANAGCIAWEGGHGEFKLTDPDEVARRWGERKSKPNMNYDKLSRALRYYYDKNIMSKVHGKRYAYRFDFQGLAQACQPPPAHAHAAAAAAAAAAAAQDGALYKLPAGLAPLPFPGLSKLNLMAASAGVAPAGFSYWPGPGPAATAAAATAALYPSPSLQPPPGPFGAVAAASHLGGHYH
# Outline: (§1)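 GST fusions of human transcription factors were expressed in yeast and captured with glutathione beads. Once given DNA barcodes and pooled alongside a tag-only sample, they were incubated for 30 min at room temperature with 200 nmole of a random double-stranded 16-mer DNA library in Tris/NaCl/DTT/glycerol buffer, then washed, crosslinked (0.1% formaldehyde), proximity-ligated, PCR-amplified and sequenced on an Illumina NextSeq500. The binding signal of each hexamer is its read frequency for a factor divided by its frequency for the tag-only sample.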
# ETV5 = ETV5 (Homo sapiens, UniProt P41161 1-510); details: protein: recombinant; tags: N-terminal GST; dsDNA, one strand shown
# ETV5, sequence (P41161 whole entry): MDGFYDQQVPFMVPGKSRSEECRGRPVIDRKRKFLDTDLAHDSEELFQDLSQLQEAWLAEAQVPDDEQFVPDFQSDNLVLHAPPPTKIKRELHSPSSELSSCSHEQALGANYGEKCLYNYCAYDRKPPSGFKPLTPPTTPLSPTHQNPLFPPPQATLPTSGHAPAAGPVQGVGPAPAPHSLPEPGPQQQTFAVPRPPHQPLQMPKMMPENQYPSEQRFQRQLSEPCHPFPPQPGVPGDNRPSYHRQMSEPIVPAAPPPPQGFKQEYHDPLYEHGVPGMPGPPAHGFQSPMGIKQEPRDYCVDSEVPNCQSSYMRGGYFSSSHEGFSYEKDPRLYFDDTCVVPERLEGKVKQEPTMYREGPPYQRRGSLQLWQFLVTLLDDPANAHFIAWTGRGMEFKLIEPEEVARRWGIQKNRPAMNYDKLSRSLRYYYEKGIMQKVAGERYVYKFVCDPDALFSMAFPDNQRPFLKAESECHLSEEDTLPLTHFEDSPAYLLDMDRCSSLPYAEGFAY
# Outline: as §1
# HSF1 = HSF1 (Homo sapiens, UniProt Q00613 1-529); details: protein: recombinant; tags: N-terminal GST; chain copies: 3; dsDNA, one strand shown
# HSF1, sequence (Q00613 whole entry): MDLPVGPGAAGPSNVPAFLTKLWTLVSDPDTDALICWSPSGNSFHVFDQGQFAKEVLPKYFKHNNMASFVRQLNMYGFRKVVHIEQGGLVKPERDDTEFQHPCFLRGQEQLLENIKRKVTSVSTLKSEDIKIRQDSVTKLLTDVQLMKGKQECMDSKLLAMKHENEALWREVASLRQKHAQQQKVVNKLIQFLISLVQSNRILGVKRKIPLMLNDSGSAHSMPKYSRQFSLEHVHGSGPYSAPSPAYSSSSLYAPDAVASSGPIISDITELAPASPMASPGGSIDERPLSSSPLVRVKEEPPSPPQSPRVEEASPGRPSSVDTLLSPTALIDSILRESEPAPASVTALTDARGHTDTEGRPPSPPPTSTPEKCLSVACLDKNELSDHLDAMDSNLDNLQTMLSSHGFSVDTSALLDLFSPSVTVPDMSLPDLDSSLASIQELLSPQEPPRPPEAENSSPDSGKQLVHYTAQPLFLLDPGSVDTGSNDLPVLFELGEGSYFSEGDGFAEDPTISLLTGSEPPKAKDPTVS
# Outline: as §1
# SPIC = target: T2, SPIC (Homo sapiens, UniProt Q8N5J4 1-248); details: protein: recombinant; tags: N-terminal GST; dsDNA, one strand shown
# T2 sequence: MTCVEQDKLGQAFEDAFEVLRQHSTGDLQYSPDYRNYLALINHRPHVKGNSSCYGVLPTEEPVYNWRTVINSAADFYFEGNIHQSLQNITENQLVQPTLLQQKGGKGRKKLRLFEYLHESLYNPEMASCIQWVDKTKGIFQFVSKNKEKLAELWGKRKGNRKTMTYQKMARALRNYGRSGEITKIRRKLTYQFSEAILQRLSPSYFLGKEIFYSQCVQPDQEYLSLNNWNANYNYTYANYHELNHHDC
# Outline: as §1
# ELF4 = ELF4 (Homo sapiens, UniProt Q99607 1-663); details: protein: recombinant; tags: N-terminal GST; dsDNA, one strand shown
# ELF4, sequence (Q99607 whole entry): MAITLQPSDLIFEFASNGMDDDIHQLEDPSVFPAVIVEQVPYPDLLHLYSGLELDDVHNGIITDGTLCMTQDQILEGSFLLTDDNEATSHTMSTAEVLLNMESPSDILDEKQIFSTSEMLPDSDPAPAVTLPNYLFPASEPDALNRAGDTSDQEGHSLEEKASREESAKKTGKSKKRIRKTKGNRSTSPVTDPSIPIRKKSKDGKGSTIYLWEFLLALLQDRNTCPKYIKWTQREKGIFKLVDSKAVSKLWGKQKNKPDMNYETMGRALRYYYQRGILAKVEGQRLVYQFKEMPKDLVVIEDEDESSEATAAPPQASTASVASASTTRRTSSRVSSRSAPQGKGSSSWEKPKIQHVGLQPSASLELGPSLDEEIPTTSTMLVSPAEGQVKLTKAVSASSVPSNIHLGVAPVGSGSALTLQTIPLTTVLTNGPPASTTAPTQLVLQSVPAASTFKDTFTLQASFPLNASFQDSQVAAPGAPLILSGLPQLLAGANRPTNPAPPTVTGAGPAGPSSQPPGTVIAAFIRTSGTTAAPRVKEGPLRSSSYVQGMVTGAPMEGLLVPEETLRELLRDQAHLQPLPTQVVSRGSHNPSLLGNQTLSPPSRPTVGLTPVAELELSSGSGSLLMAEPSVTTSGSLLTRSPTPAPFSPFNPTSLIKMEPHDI
# Outline: as §1
# ELK4 = target: T3, ELK4 (Homo sapiens, UniProt P28324-2 1-405); details: protein: recombinant; tags: N-terminal GST; dsDNA, one strand shown
# T3 sequence: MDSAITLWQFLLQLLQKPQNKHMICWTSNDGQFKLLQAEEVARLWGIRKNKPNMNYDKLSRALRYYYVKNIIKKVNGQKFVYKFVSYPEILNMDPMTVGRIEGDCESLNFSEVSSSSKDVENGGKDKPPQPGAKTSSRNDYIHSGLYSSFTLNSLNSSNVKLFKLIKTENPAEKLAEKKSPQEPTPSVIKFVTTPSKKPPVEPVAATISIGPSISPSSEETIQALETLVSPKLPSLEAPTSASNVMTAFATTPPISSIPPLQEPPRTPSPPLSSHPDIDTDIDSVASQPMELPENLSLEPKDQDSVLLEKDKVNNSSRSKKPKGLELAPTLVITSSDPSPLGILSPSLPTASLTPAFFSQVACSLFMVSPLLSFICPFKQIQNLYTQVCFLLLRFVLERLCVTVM
# Outline: as §1
# ETV2 = target: T4, ETV2 (Homo sapiens, UniProt O00321 1-342); details: protein: recombinant; tags: N-terminal GST; dsDNA, one strand shown
# T4 sequence: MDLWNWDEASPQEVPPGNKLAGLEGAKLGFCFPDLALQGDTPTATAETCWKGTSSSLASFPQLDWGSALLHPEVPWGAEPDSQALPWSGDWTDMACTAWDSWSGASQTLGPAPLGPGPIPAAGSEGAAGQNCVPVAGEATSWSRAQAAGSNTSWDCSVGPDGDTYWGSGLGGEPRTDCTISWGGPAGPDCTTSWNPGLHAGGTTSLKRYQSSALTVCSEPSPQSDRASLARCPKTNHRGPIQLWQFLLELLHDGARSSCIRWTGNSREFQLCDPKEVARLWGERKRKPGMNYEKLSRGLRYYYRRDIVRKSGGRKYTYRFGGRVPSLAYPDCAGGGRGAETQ
# Outline: as §1
# ELF3 = target: T5, ELF3 (Homo sapiens, UniProt P78545 1-371); details: protein: recombinant; tags: N-terminal GST; dsDNA, one strand shown
# T5 sequence: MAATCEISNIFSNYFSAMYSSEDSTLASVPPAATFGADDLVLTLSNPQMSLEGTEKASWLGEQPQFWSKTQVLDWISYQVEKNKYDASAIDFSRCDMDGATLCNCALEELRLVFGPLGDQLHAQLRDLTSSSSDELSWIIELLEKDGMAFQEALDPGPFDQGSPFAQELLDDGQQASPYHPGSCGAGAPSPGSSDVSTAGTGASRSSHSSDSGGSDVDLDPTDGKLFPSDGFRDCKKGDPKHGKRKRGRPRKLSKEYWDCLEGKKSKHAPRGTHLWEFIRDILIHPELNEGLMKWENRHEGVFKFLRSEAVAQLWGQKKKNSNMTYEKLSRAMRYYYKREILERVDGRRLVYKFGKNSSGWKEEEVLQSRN
# Outline: as §1
# CRX = CRX (Homo sapiens, UniProt O43186 1-299); details: protein: recombinant; tags: N-terminal GST; dsDNA, one strand shown
# CRX, sequence (O43186 whole entry): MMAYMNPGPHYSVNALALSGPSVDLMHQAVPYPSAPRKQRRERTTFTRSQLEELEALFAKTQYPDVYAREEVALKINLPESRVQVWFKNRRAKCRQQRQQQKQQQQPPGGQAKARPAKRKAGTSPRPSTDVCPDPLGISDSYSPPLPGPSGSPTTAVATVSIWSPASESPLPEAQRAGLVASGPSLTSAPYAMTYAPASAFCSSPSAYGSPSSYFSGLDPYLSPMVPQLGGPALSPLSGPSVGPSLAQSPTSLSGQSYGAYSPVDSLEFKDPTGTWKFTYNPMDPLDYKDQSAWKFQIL
# Outline: as §1
# ETV1 = ETV1 (Homo sapiens, UniProt P50549 1-477); details: protein: recombinant; tags: N-terminal GST; dsDNA, one strand shown
# ETV1, sequence (P50549 whole entry): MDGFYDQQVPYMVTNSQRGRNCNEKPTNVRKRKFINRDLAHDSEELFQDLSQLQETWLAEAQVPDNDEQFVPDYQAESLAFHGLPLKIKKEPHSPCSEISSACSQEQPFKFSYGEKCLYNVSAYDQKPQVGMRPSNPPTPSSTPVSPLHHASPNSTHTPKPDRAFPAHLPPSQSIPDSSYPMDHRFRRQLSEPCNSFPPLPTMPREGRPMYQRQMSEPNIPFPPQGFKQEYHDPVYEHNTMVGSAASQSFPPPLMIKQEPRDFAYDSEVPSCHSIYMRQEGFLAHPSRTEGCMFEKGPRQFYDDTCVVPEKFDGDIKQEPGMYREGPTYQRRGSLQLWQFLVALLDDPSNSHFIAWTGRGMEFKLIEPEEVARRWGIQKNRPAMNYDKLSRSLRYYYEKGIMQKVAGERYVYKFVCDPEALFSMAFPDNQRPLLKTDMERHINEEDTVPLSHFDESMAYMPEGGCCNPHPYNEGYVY
# Outline: as §1
sequence,measurement,setting,value
ATATTA,binding signal,FEV,"1.07 fold enrichment (6-mer frequency, TF over GST control)"
same,binding signal,ETV5,"1.14 fold enrichment (6-mer frequency, TF over GST control)"
same,binding signal,HSF1,"1.35 fold enrichment (6-mer frequency, TF over GST control)"
same,binding signal,SPIC,"1.23 fold enrichment (6-mer frequency, TF over GST control)"
same,binding signal,ELF4,"1.13 fold enrichment (6-mer frequency, TF over GST control)"
same,binding signal,ELK4,"1.16 fold enrichment (6-mer frequency, TF over GST control)"
same,binding signal,ETV2,"1.13 fold enrichment (6-mer frequency, TF over GST control)"
same,binding signal,ELF3,"1.21 fold enrichment (6-mer frequency, TF over GST control)"
same,binding signal,CRX,"1.8 fold enrichment (6-mer frequency, TF over GST control)"
same,binding signal,ETV1,"1.17 fold enrichment (6-mer frequency, TF over GST control)"
